The source of these data is PubChem BioAssay (NCATS).

Records with an inconclusive call do not appear. Active and inactive are the calls of the source. Calls come from the whole dose curve; as a rule, active = well fitted inhibition curve with a large enough effect; inconclusive = small, poorly fitted or top-dose-only effect; inactive = no such curve, though single readings can be large or run the other way.

The test has as its target Retinaldehyde dehydrogenase 3 (Homo sapiens) (UniProt P47895). Briefly: qHTS for Inhibitors of the Aldehyde Dehydrogenase Family (ALDH1A3) Primary screen (AID 2061315).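 Note: plate controls were DMSO vehicle for no effect and reference inhibitor for full effect.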 Particulars: ALDH inhibition qHTS; series mostly up to 56 µM; activity change, negative = inhibition: at the top concentration.
With `O=S1(=O)N=C(Oc2ccc3ccccc3c2)c2ccccc21`, the “activity change, negative = inhibition” value was -12.4% (inactive).
With `COc1cc(O)c(C(CC(=O)N2CC(C)CC(C)C2)c2ccc(C)cc2)c(OC)c1` (stereo not given), the “activity change, negative = inhibition” value was -9.67% (inactive).
Regarding `COc1cc(/C=C2/C(=O)Nc3ccccc32)cc(OC)c1O`, the “activity change, negative = inhibition” value is 6.41% (inactive).
For the compound `Cc1cc(C)nc(NC(=S)N2CCN(c3cccc4ccccc34)CC2)c1`, the “activity change, negative = inhibition” value is -14.4% (inactive).
Still for that read-out and setting: in the case of `O=S1(=O)N=C(Oc2ccc(Br)cc2)c2ccccc21` it was -15.8% (inactive).
As for `Cc1ccc(NS(=O)(=O)c2ccc(-c3ccccc3)cc2)cc1C`, the “activity change, negative = inhibition” value was 7.57% (inactive).
As for `CS(=O)(=O)Nc1cccc(-c2cc(F)c(S(=O)(=O)N3CCN(S(=O)(=O)c4ccc5c(c4)OCCO5)CC3)cc2F)c1`, the “activity change, negative = inhibition” value is 17.1% (inactive).
The same measure, in the same setting: to `CCCC1CCN(C(=O)COC(=O)c2ccc(S(C)(=O)=O)c([N+](=O)[O-])c2)CC1` belongs -5.97% (inactive); to `CCOC(=O)c1[nH]c2c(c1C)CCC(c1ccco1)C2` (stereo not given), -8.34% (inactive); to `CN(C)c1ccc(C(=O)OCC#CCSc2nnc(-c3cccc4ccccc34)o2)cc1`, 15.4% (inactive).
With `CCCC(C)NC(=O)Cn1nc(-c2ccc(C)cc2)ccc1=O` (stereo not given), the “activity change, negative = inhibition” value was -5.13% (inactive).
For the compound `COc1cc(F)c(S(=O)(=O)N2CCN(S(=O)(=O)c3cccs3)CC2)c(F)c1`, the “activity change, negative = inhibition” value was -0.366% (inactive).
In the case of `Cc1cc(C)nc(NC(=S)N2CCN(c3cccc(OC(F)(F)F)c3)CC2)c1`, the “activity change, negative = inhibition” value is 0.274% (inactive).
For the compound `CCN(Cc1cccs1)c1ncnc2ccc(-c3ccc4c(c3)OCO4)cc12`, the Potency entry was “inactive”.
For the compound `COc1cc(O)c([C@H](CC(=O)N2CC(C)CC(C)C2)c2ccc3c(c2)OCO3)c(OC)c1` (stereo not given in full), the “activity change, negative = inhibition” value is 9.52% [at 114 µM] (inactive).
Turning to `CC(C)(C)c1ccc(C(=O)Nc2ccc(-c3nc4ccccc4[nH]3)cc2)cc1`, the “activity change, negative = inhibition” value was 6.42% (inactive).
On to `NC(=O)C1CCN(c2nc(-c3ccc(OC(F)(F)F)cc3)cs2)CC1`, for which the “activity change, negative = inhibition” value is 11% (inactive).
The same measure, in the same setting: to `CCOc1cccc(-c2cc(-c3n[nH]c(=S)n3CC)c3ccccc3n2)c1` belongs 35% (inactive).
On to `C[C@H](NC(c1ccc(F)cc1)c1ccc2cccnc2c1O)c1ccccc1` (stereo not given in full), for which the Potency result is “inactive”.
`CN(C)c1ccc(-c2nc3ncc(Cl)c(N4CCN(CC(=O)Nc5nccs5)CC4)c3[nH]2)cc1`: the “activity change, negative = inhibition” value was 4% [at 28 µM] (inactive).
For the compound `Cc1cccc(CNc2ccnc(-c3ccc4ccccc4c3)n2)c1`, the “activity change, negative = inhibition” value is -2.85% (inactive).
As to `CC(C)(C)OC(=O)N[C@@H](Cc1ccc(O[S+](=O)([O-])c2cccc3cnccc23)cc1)C(=O)N1CCN(Cc2ccccc2)CC1`, the “activity change, negative = inhibition” value was -0.624% (inactive).
For `O=c1c2ccccc2nc2sc(NS(=O)(=O)c3ccc4c(c3)CCC4)nn12`, the “activity change, negative = inhibition” value is -5.34% (inactive).
Take `CN(CC(=O)Nc1ccc(N2CCOCC2)cc1)Cc1cccc2ccccc12`: the “activity change, negative = inhibition” value is -12.5% (inactive).
For the compound `FC(F)(F)c1ccccc1-c1nc(NCc2ccc(-c3ccc(Cl)c(Cl)c3)cc2)c2ccccc2n1`, the “activity change, negative = inhibition” value is -14.5% (inactive).
Still for that read-out and setting: to `Nc1ccc(-c2ccnc(NCCCNC(=O)c3c(Cl)cccc3Cl)n2)cc1` belongs 9.51% (inactive).
Still for that read-out and setting: in the case of `Cc1ccc([S+](=O)([O-])Nc2nn3c(=O)c4ccccc4nc3s2)cc1C` it was 4.35% (inactive); in that of `O=C1c2ccccc2NC(c2ccc(-c3cccc(Cl)c3)o2)N1O` (stereo not given), 17.8% (inactive); in that of `c1cncc(-c2ccc3ncnc(NCc4ccc5c(c4)OCO5)c3c2)c1`, -11.4% (inactive).
`O=C(NCc1nnc(C(=O)Nc2ccc(C(F)(F)F)cc2Cl)o1)c1ccccc1`: the “activity change, negative = inhibition” value was 19.9% (inactive).
Take `CC(=O)N1CCN(c2cccc(Nc3nn4c(=O)c5ccccc5nc4s3)c2)CC1`: the “activity change, negative = inhibition” value was -10.3% (inactive).
The same measure, in the same setting: in the case of `O=C(O)c1ccc(O)c2ncc(N3CCCN(CCc4ccncc4)CC3)cc12` it was 2.47% (inactive).
On the same count and under the same terms, in the case of `COc1ccc2ncnc(NCc3cccs3)c2c1-c1ccc2c(c1)OCO2` it was -9.41% (inactive); in that of `Cc1ccc(CNc2ncnc3ccc(-c4ccc5c(c4)OCO5)cc23)s1`, 2.82% (inactive).
As to `COc1ccc(C2c3c(nc(CCc4ccccc4)[nH]c3=O)Oc3ccc4ccccc4c32)cc1OC` (stereo not given), the “activity change, negative = inhibition” value is -7.47% (inactive).
Still for that read-out and setting: to `CN(C)c1ccc2c(=O)n3nc(Nc4ccc5c(c4)CCC5)sc3nc2c1` belongs -0.89% (inactive).
The same measure, in the same setting: in the case of `CC(=O)c1ccc(-c2ccc3ncnc(NCc4ccc(C)o4)c3c2)o1` it was -8.73% (inactive).
Take `COc1cccc(CNc2ccc(S(=O)(=O)Nc3cccs3)cc2)c1O`: the activity change, negative = inhibition was -2.44% [at 11.2 µM] (inactive).
Regarding `O=[S+]([O-])(Nc1ccc2ccccc2c1)c1ccc(NCc2ccc(Cl)cc2O)cc1`, the “activity change, negative = inhibition” value was -2.49% (inactive).
Turning to `O=c1c(Nc2ccc(Br)c(Br)c2)c(Nc2nnc(-c3ccncc3)s2)c1=O`, the “activity change, negative = inhibition” value was 8.23% (inactive).
